Measured values reported in the supplement of paper PMC6555819.

Tests used:
Assay in all cases: PBM binding z-score (relative to random genomic background probes); higher = stronger binding; sequences stand for … in GC…GCGATTGACAGCGTAGAATGAAGG
[1] = tested on: FXR:RXRa (NR concentration 270 nM, RXRa partner concentration 90 nM)
Outline: (§1)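 Regression normalization was applied to scanned fluorescence from custom Agilent 4×180K protein-binding microarrays. Before scanning, arrays were incubated 1 h with ligand-free nuclear receptor dimers, and binding was detected with antibodies against each partner (one per run). Binding z-scores use the random background probes as reference.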

[2] = tested on: LXRa:RXRa (NR concentration 270 nM, RXRa partner concentration 90 nM)
Outline: as §1

[3] = tested on: LXRa homodimer (NR concentration 270 nM)
Outline: as §1

[4] = tested on: LXRb:RXRa (NR concentration 270 nM, RXRa partner concentration 90 nM)
Outline: as §1

[5] = tested on: LXRb homodimer (NR concentration 270 nM)
Outline: as §1

[6] = tested on: PPARa:RXRa (NR concentration 270 nM, RXRa partner concentration 90 nM)
Outline: as §1

[7] = tested on: PPARg:RXRa (NR concentration 180 nM, RXRa partner concentration 90 nM)
Outline: as §1

[8] = tested on: PPARg:RXRa 270nM:90nM, anti-RXR (NR concentration 270 nM, RXRa partner concentration 90 nM)
Outline: as §1

[9] = tested on: PPARg:RXRa 30nM:10nM, anti-RXR (NR concentration 30 nM, RXRa partner concentration 10 nM)
Outline: as §1

[10] = tested on: PPARg:RXRa 90nM:30nM, anti-RXR (NR concentration 90 nM, RXRa partner concentration 30 nM)
Outline: as §1

[11] = tested on: PPARg:RXRa DBDmut IVT, anti-RXR (DBD mutation: RXRa K156A/R161A, NR concentration 270 nM, RXRa partner concentration 90 nM)
Outline: as §1

[12] = tested on: PPARg:RXRa IVT, anti-PPARg (NR concentration 270 nM, RXRa partner concentration 90 nM)
Outline: as §1

[13] = tested on: PPARg DBDmut:RXRa IVT, anti-PPARg (DBD mutation: PPARg1 K132A/R137A, NR concentration 270 nM, RXRa partner concentration 90 nM)
Outline: as §1

[14] = tested on: PPARg DBDmut IVT, anti-PPARg (DBD mutation: PPARg1 K132A/R137A, NR concentration 270 nM)
Outline: as §1

[15] = tested on: PPARg homodimer (NR concentration 180 nM)
Outline: as §1

[16] = tested on: PXR:RXRa (NR concentration 270 nM, RXRa partner concentration 90 nM)
Outline: as §1

[17] = tested on: PXR homodimer (NR concentration 270 nM)
Outline: as §1

[18] = tested on: RARa:RXR (NR concentration 270 nM, RXRa partner concentration 90 nM)
Outline: as §1

[19] = tested on: RARa homodimer (NR concentration 270 nM)
Outline: as §1

[20] = tested on: RARb:RXRa (NR concentration 270 nM, RXRa partner concentration 90 nM)
Outline: as §1

| Sequence | PBM binding z-score [1] | PBM binding z-score [2] | PBM binding z-score [3] | PBM binding z-score [4] | PBM binding z-score [5] | PBM binding z-score [6] | PBM binding z-score [7] | PBM binding z-score [8] | PBM binding z-score [9] | PBM binding z-score [10] | PBM binding z-score [11] | PBM binding z-score [12] | PBM binding z-score [13] | PBM binding z-score [14] | PBM binding z-score [15] | PBM binding z-score [16] | PBM binding z-score [17] | PBM binding z-score [18] | PBM binding z-score [19] | PBM binding z-score [20] |
| --- | --- | --- | --- | --- | --- | --- | --- | --- | --- | --- | --- | --- | --- | --- | --- | --- | --- | --- | --- | --- |
| TCGAGTAGGTTAGTCGGGGCAATCAGCCAACATA | 0.297 | -0.165 | -0.263 | 0.224 | -1.01 | 0.796 | 0.0628 | 0.946 | 1.01 | 0.797 | 2.37 | 2.34 | -0.202 | -1.1 | -0.0632 | 0.138 | -0.459 | 0.453 | -0.959 | 0.473 |
| TGAATGAGGTTAGAAGATCAGGGAACGTTGCAAA | 0.452 | 0.337 | -0.383 | 0.0743 | -0.188 | 1.59 | 0.84 | 1.29 | 0.759 | 0.966 | 0.481 | 1.07 | 0.215 | 0.423 | 0.0749 | 0.145 | -0.0637 | 0.485 | 0.14 | 0.954 |
| TCTTGTAGATCAACAGGACGTTAAGAAAGATCGA | 0.291 | 0.413 | -0.398 | 0.173 | -0.226 | 0.653 | 0.338 | 1.62 | 2.86 | 2.27 | 1.79 | 0.305 | 0.99 | 0.998 | 0.259 | 0.135 | -0.241 | 0.574 | 0.262 | -0.11 |
| GGAACGAGGGCATTCGAGTTGATAGCTTGGCGAT | 1.76 | 1.65 | -0.471 | 0.207 | -0.992 | 1.36 | 0.667 | 0.802 | -0.342 | 0.275 | 3.44 | 2.2 | -0.209 | -0.379 | -0.157 | 3.79 | 1.99 | 0.494 | -1 | 1.87 |
| TCGAGTATGTTACCAATGGGGCATTCAGCTTTCT | -0.179 | -0.268 | -0.402 | 0.416 | -0.279 | 0.256 | -0.157 | 0.416 | 1.14 | 0.894 | 1.25 | 0.121 | -0.168 | -0.0708 | -0.422 | 0.0821 | -0.273 | 0.0781 | -0.543 | -0.0471 |
| ACAGACAGGTGATGACGGTAACTCAGGCTATCAT | -0.347 | -0.186 | -0.31 | -0.476 | -0.424 | -0.121 | 0.839 | -0.227 | -0.335 | -0.0238 | 0.226 | 0.0775 | -0.319 | -0.184 | -0.306 | -0.319 | -0.0472 | -0.196 | 0.273 | 0.237 |
| CATACAGAGTCAGCTAGGCCAGAGTAGGGACGGC | -0.451 | -0.383 | -0.608 | -0.891 | -0.106 | -0.478 | 0.472 | -0.324 | -0.369 | -0.479 | -0.267 | 0.0883 | 0.15 | 0.197 | -0.174 | -0.875 | -0.632 | -0.635 | -0.132 | 0.148 |
| TAGCCTAGGTCTTGGGCCAGTATACCACGCGAAC | -0.302 | -0.359 | -0.58 | -0.334 | -0.384 | -0.242 | 0.0651 | -0.286 | -0.619 | -0.51 | -0.718 | -0.4 | -0.0485 | -0.703 | -0.0751 | -0.448 | -0.379 | -0.298 | -0.982 | 0.162 |
| CGTCCAAGGTCAGGAGGTCAGTGAAAGCGACGTG | 6.23 | 4.55 | 1.15 | 3.64 | -0.0727 | 5.43 | 4.93 | 5.41 | 1.89 | 4.06 | 2.95 | 3.93 | -0.53 | -1.29 | 5.26 | 4.65 | 1.1 | 6.11 | 1.5 | 5.52 |
| ACGATTAGTTGAGACGAGGGCAACCGATAGGTTG | 0.116 | -0.256 | -0.3 | -0.292 | -0.463 | 0.252 | 0.533 | -0.0475 | -0.114 | -0.534 | -0.118 | 0.112 | 0.232 | -0.573 | 0.155 | 1.11 | 0.466 | 0.874 | 0.365 | 0.555 |
| CGTCCAAGGTCAGCAGGTCATTGAAAGCGACGTG | 6.58 | 4.67 | 1.51 | 3.86 | -0.214 | 5.46 | 5.09 | 4.94 | 1.14 | 3.42 | 2.83 | 3.78 | 0.265 | -0.0575 | 3.28 | 4.51 | 0.829 | 5.89 | 0.397 | 5.51 |
| ATCTTTAGGTAACCAAGTTCAGTGAATGCCGAAC | 0.613 | 1.14 | 0.896 | 0.862 | 1.2 | 0.968 | 0.323 | 0.52 | 0.251 | 0.342 | 2.35 | 1.85 | 1.09 | 1.61 | 0.811 | 2.06 | 1.53 | 1 | 0.564 | 1.31 |
| TTACCAAGGTGAGCTGAGGTAGTTGATCCAACTC | -0.711 | -0.48 | -0.742 | -0.743 | -1.03 | 0.16 | -0.149 | -0.0423 | -0.136 | -0.391 | 0.816 | 1.21 | 0.143 | -0.469 | -1.15 | 0.018 | -0.878 | 1.14 | -0.894 | 0.883 |
